From the supplement of paper PMC10849652
About 8,800 targets were measured; listed, in parts, are those with a hit and a random draw of the rest. About 0.5% of all pairs of compound and target were hits. Values without a mark were called inactive.

Tests used:
Assay in all cases: log2 fold change, soluble protein after heating vs DMSO (PISA); higher = thermal stabilisation; K562 lysate, 10 uM; active = over 0.2 and 3.5 SD of the protein, either way, in both replicates (recomputed)
nilotinib = compound: Cc1cn(-c2cc(NC(=O)c3ccc(C)c(Nc4nccc(-c5cccnc5)n4)c3)cc(C(F)(F)F)c2)cn1 [nilotinib]
How it was run: (§1)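 Following dounce homogenisation of K562 pellets in PBS pH 7.4 with 1 mM MgCl2, crude extract at 1 mg/mL protein was incubated for 30 min with 10 μM compound. Aliquots were then heated for 3 min over 48°C-58°C and pooled, NP-40 was added to 0.5% at 4°C, and soluble protein was recovered as the supernatant at 21,000xg for 90 min. Channel-sum-equalised TMTpro 16plex LC-MS/MS quantified this protein. Each value, from duplicates, is a log-two fold change in thermal stability relative to solvent controls.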

[1] = compound: Cc1nc(Nc2n[nH]c3c2CN(C(=O)N[C@H](CN(C)C)c2ccccc2)C3(C)C)c2sccc2n1
How it was run: as §1

dasatinib = compound: Cc1nc(Nc2ncc(C(=O)Nc3c(C)cccc3Cl)s2)cc(N2CCN(CCO)CC2)n1 [dasatinib]
How it was run: as §1

[2] = compound: Cc1ncc(-c2ccnc(Nc3ccc(S(C)(=O)=O)cc3)n2)n1C(C)C
How it was run: as §1

[3] = compound: Cn1cc(-c2ccc3c(c2)CCN3C(=O)Cc2cccc(C(F)(F)F)c2)c2c(N)ncnc21
How it was run: as §1

quisinostat = compound: Cn1cc(CNCC2CCN(c3ncc(C(=O)NO)cn3)CC2)c2ccccc21 [quisinostat]
How it was run: as §1

tipifarnib = compound: Cn1cncc1[C@@](N)(c1ccc(Cl)cc1)c1ccc2c(c1)c(-c1cccc(Cl)c1)cc(=O)n2C [tipifarnib]
How it was run: as §1

[4] = compound: NC(=O)Nc1cc(-c2cccc(F)c2)sc1C(=O)N[C@H]1CCCNC1
How it was run: as §1

[5] = compound: NC1(c2ccc(-c3nc4ccn5c(=O)[nH]nc5c4cc3-c3ccccc3)cc2)CCC1
How it was run: as §1

vorinostat = compound: O=C(CCCCCCC(=O)Nc1ccccc1)NO [vorinostat]
How it was run: as §1

silmitasertib = compound: O=C(O)c1ccc2c(c1)nc(Nc1cccc(Cl)c1)c1ccncc12 [silmitasertib]
How it was run: as §1

[6] = compound: O=C1NC(=O)C(c2cnc3ccccn23)=C1c1cn2c3c(cc(F)cc13)CN(C(=O)N1CCCCC1)CC2
How it was run: as §1

[7] = compound: NC(=O)c1cnc(N[C@@H]2CCCC[C@@H]2N)nc1Nc1cccc(-n2nccn2)c1
How it was run: as §1

[8] = compound: NCC(=O)Nc1ccc(-n2nc(C(F)(F)F)cc2-c2ccc3c(ccc4ccccc43)c2)cc1
How it was run: as §1

entospletinib = compound: c1cn2cc(-c3ccc4cn[nH]c4c3)nc(Nc3ccc(N4CCOCC4)cc3)c2n1 [entospletinib]
How it was run: as §1

UniProt Q96SB4, sequence (Q96SB4 whole entry, looked up): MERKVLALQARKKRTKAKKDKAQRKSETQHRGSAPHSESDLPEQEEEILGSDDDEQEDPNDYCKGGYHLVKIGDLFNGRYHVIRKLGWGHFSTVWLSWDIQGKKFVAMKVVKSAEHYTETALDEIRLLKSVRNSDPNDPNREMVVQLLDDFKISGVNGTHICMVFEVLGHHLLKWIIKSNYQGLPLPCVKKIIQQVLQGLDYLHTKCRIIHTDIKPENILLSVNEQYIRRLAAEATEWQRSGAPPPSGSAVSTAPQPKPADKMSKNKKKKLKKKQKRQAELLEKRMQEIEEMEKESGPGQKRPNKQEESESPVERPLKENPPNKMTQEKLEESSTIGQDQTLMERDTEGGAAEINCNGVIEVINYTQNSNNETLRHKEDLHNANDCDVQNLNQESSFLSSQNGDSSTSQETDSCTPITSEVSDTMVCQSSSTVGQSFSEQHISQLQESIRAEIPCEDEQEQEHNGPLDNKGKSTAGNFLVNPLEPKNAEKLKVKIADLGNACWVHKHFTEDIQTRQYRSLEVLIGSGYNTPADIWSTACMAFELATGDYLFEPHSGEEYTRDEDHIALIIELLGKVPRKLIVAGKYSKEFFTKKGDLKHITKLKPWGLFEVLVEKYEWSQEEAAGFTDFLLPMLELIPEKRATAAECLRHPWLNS
UniProt Q8TBC3, sequence (Q8TBC3 whole entry, looked up): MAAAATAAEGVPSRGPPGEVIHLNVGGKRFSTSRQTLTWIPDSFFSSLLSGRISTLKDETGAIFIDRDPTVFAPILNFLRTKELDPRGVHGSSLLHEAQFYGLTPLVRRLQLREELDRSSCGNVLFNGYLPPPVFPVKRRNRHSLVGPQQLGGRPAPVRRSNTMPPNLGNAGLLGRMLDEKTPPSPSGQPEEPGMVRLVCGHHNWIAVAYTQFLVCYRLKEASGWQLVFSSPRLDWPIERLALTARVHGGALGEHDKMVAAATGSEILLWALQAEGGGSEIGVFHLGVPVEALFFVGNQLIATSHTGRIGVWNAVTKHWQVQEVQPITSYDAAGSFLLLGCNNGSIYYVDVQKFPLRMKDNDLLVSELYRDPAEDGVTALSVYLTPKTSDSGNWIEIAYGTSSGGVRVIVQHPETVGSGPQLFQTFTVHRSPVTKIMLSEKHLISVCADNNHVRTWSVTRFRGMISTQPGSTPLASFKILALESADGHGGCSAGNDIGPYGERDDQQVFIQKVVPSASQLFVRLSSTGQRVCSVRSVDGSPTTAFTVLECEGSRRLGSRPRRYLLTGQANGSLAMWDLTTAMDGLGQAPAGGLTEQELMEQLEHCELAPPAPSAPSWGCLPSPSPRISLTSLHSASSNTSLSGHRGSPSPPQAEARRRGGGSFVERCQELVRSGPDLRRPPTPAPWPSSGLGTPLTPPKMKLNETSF
UniProt Q92540, sequence (Q92540 whole entry, looked up): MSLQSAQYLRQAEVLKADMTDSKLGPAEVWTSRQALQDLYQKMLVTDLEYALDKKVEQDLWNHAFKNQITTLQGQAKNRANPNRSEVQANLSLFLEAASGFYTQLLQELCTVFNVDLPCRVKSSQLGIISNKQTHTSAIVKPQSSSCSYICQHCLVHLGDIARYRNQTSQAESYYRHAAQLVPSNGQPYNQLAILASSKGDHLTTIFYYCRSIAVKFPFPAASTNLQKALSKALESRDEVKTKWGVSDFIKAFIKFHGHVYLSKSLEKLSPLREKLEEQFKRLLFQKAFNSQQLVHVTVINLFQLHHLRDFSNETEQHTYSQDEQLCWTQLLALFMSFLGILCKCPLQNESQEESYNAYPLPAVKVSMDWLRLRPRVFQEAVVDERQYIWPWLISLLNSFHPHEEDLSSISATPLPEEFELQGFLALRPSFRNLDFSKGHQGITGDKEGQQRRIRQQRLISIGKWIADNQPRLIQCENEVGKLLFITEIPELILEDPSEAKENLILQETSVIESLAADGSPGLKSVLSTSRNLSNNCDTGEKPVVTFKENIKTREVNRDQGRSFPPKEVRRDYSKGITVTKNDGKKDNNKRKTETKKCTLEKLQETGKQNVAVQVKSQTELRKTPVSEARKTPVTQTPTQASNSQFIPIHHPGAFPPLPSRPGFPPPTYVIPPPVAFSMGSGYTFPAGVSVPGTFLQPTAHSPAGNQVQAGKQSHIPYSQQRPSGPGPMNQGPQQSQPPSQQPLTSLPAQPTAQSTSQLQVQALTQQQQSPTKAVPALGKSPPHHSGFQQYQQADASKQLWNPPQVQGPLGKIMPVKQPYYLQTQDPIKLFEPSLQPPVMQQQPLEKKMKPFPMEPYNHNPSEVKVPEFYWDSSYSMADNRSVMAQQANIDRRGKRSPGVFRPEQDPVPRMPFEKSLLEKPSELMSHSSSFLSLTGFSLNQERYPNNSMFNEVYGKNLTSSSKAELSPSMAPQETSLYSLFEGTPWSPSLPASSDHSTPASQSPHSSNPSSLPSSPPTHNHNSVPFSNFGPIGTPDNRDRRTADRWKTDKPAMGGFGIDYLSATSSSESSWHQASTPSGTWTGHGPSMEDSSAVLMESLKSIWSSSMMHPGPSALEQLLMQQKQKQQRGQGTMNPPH
UniProt P51532, sequence (P51532 whole entry, looked up): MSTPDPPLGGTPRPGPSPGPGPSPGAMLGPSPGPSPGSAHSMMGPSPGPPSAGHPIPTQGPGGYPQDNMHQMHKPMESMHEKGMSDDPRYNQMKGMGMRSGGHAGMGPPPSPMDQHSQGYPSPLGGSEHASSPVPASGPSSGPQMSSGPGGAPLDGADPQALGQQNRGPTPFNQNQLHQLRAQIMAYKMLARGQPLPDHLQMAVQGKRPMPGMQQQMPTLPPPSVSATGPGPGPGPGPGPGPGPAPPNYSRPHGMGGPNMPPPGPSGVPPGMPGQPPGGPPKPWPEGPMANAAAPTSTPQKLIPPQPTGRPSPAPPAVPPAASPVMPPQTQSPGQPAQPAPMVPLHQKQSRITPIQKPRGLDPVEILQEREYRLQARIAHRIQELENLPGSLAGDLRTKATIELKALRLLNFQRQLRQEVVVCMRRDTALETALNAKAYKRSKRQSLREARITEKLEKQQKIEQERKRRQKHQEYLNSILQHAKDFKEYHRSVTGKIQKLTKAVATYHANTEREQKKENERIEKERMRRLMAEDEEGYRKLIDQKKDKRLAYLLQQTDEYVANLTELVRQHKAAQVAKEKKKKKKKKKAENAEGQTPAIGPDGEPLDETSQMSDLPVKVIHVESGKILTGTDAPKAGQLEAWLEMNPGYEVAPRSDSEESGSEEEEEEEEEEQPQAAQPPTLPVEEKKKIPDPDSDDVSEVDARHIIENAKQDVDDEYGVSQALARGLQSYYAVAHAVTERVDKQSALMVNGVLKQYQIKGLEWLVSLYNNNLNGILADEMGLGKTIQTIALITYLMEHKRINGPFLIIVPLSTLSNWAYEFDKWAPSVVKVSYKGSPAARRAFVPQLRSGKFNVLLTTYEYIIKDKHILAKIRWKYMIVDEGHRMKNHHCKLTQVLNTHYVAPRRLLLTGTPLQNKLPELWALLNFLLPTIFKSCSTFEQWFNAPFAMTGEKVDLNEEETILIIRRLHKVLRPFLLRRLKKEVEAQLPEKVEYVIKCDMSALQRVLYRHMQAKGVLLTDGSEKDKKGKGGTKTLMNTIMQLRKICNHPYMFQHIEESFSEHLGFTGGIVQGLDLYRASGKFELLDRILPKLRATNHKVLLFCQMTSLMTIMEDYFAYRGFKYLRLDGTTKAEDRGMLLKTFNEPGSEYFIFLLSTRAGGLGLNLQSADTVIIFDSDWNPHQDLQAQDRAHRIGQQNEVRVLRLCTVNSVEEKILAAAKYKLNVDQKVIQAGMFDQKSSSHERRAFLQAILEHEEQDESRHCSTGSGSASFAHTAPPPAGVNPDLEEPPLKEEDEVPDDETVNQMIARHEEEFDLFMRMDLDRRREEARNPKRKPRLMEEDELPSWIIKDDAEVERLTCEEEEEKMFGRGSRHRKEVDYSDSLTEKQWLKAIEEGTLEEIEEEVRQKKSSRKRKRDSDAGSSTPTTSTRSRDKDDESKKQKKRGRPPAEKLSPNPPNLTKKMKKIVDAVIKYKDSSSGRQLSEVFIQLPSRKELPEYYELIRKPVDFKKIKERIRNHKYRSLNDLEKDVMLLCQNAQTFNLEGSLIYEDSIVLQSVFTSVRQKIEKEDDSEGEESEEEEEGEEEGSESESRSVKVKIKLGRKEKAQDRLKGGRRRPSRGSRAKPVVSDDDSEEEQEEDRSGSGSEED
UniProt Q9Y6J9, sequence (Q9Y6J9 whole entry, looked up): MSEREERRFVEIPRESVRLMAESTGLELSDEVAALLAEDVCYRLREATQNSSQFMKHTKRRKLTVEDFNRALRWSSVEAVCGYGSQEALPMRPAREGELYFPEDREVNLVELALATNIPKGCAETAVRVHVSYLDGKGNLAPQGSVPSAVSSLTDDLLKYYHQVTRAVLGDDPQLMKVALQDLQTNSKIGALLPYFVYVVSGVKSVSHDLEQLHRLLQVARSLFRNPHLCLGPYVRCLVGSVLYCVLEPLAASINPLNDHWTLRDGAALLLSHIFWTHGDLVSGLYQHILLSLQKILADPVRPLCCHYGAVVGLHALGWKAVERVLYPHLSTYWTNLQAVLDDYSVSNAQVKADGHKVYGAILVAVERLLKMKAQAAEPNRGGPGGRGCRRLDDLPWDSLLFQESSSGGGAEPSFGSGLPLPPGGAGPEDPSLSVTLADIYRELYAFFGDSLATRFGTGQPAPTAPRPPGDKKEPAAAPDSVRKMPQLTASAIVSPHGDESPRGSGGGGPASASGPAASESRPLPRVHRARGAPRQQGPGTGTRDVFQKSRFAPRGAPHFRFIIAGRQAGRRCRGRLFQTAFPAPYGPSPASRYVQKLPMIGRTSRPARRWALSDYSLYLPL
UniProt O00161, sequence (O00161 whole entry, looked up): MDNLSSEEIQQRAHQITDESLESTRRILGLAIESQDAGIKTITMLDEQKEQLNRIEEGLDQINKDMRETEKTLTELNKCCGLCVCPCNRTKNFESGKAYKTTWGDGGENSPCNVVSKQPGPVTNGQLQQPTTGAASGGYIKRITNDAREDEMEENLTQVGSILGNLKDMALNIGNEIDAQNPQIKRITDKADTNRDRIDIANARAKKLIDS

Row | Target | log2 fold change (nilotinib) | log2 fold change [1] | log2 fold change (dasatinib) | log2 fold change [2] | log2 fold change [3] | log2 fold change (quisinostat) | log2 fold change (tipifarnib) | log2 fold change [4] | log2 fold change [5] | log2 fold change (vorinostat) | log2 fold change (silmitasertib) | log2 fold change [6] | log2 fold change [7] | log2 fold change [8] | log2 fold change (entospletinib)
1 | STK17B (UniProt O94768) | -0.006 | -0.022 | -0.063 | -0.197 | 0.065 | -0.255 | -0.08 | 0.634 | -0.021 | -0.221 | 0.807 (active) | 0.052 |  |  | 
2 | TAF1B (UniProt Q53T94) | -0.061 | -0.067 | -0.174 | -0.105 | 0.635 | -0.064 | -0.103 | 0.017 |  |  |  | -0.044 | 0.015 | 0.673 (active) | -0.026
3 | SNAPC2 (UniProt Q13487) | 0.066 | 0 | -0.24 | -0.067 | -0.122 | -0.021 | -0.106 | 0.029 | 0 | -0.631 (active) | -0.122 | -0.086 |  |  | 
4 | STK24 (UniProt B4DR80) | 0.031 | 0.298 (active) | 0.092 | 0.086 | -0.005 | -0.019 | 0.007 | 0.187 | -0.005 | 0.029 | -0.014 | -0.033 | 0.023 | 0.023 | 0.001
5 | SLU7 (UniProt O95391) | -0.052 | 0.045 | -0.025 | 0.047 | 0.013 | 0.244 | -0.029 | 0.086 | 0.016 | 0.012 | -0.037 | 0.046 |  | 0.208 | -0.024
6 | SPATS2 (UniProt Q86XZ4) | -0.069 | 0.042 | -0.073 | 0.074 | -0.03 | 0.144 | 0.013 | -0.107 | -0.013 | -0.507 (active) | 0.002 | -0.049 | -0.005 | -0.047 | 0.176
7 | SSBP3 (UniProt Q9BWW4) | -0.005 | 0.061 | -0.015 | 0.014 | 0.016 | 0.018 | 0.028 | -0.035 | -0.097 | 0.061 | -0.005 | 0.088 | -0.029 | -0.085 | 0.009
8 | SLC20A1 (UniProt Q8WUM9) | -0.021 | -0.001 | -0.023 | -0.03 | 0.007 | -0.048 | -0.007 | -0.034 | -0.099 | 0.062 | -0.05 | 0.021 | 0.05 | 0 | 0.064
9 | SIX5 (UniProt Q8N196) | 0.06 | -0.05 | 0.02 | 0.074 | -0.064 | -0.141 | 0.02 | 0.08 | -0.025 | 0.162 | -0.011 | -0.097 | 0.092 |  | 
10 | SRPK1 (UniProt Q96SB4) | -0.002 | 0.069 | -0.01 | -0.03 | 0.017 | -0.108 | -0.03 | 0.283 (active) | -0.069 | -0.172 | 0.119 | 0 | -0.021 | -0.043 | 0.012
11 | SNAP23 (UniProt O00161) | 0.001 | 0.015 | 0.045 | -0.013 | 0 | 0.035 | 0.036 | -0.019 | 0.031 | 0.052 | -0.067 | -0.016 | -0.016 | -0.017 | 0.004
12 | SPATA5 (UniProt Q8NB90) | 0.001 | 0.006 | -0.052 | -0.002 | 0.011 | -0.023 | -0.002 | 0.03 | -0.064 | -0.247 | 0.048 | -0.011 | 0.001 | 0.005 | 0.013
13 | SHKBP1 (UniProt Q8TBC3) | 0.055 | 0.098 | 0.117 | -0.072 | -0.011 | -0.039 | 0.088 | -0.016 | -0.096 | -0.069 | -0.06 | 0.01 | 0.007 | -0.031 | -0.218
14 | SMG7 (UniProt Q92540) | 0.001 | -0.034 | 0.003 | -0.058 | 0.03 | 0.062 | -0.072 | 0.054 | 0.04 | -0.053 | 0.027 | -0.035 | -0.067 | 0.158 | 0.054
15 | SYK (UniProt P43405) | 0.02 | -0.031 | -0.067 | 0 | 0.01 | -0.077 | -0.002 | -0.095 | -0.064 | -0.138 | 0.053 | 0.016 |  | 0.135 | -0.079
16 | SMARCA4 (UniProt P51532) | -0.002 | 0.023 | -0.042 | -0.019 | 0.004 | -0.029 | -0.018 | 0.043 | -0.024 | -0.246 (active) | 0.021 | -0.028 | 0.004 | 0.015 | -0.008
17 | TAF6L (UniProt Q9Y6J9) | -0.023 | 0.012 | -0.118 | 0.021 | 0.056 | 0.018 | -0.032 | 0.094 | 0.034 | -0.086 | 0.013 | -0.033 | 0.028 | -0.022 | -0.08
18 | SLC12A6 (UniProt Q9UHW9) | -0.004 | 0 | 0.024 | -0.066 | -0.003 | -0.013 | 0.012 | -0.001 | 0.026 | 0.15 | -0.045 | 0.003 | -0.022 | 0.009 | 0.013
